# Test results from PubChem BioAssay (NCI).
# The panel holds about 79,000 compounds, 15% with a hit somewhere; the sample as a whole holds those more often. Unmarked numbers belong to inactive results. Activity calls are given as the source filed them. Cut-off read from the data, not from the text of the source: active = growth inhibition above about 70%; inactive = the rest.
# Experiments:
# [1] = NCI Yeast Anticancer Drug Screen. Data for the rad50 strain (AID 155);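 note: 0% = growth of vehicle-only cultures of the same strain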; settings: S. cerevisiae rad50 strain growth inhibition, active compounds read high
# Method in brief: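 Cells are treated with compound, grown, and their growth is then scored against vehicle-only cultures of the same repair-deficient yeast strain.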
# [2] = NCI Yeast Anticancer Drug Screen. Data for the mec2-1 strain (AID 157); settings: S. cerevisiae mec2-1 strain, active compounds read high
# Method in brief: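 mec2-1 yeast strain, carrying an alteration in DNA damage repair or cell cycle control, was exposed to compounds; growth inhibition was measured relative to vehicle-treated controls.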
# [3] = NCI Yeast Anticancer Drug Screen. Data for the sgs1 mgt1 strain (AID 161);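 note: 0% = growth of cultures given vehicle only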; settings: S. cerevisiae sgs1 mgt1 strain, active compounds read high
# Method in brief: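 Growth of a repair-deficient yeast mutant was monitored after compound treatment and expressed as inhibition relative to vehicle-treated cultures.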
# [4] = NCI Yeast Anticancer Drug Screen. Data for the cln2 rad14 strain (AID 165);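 note: 0% = growth equal to vehicle treated cultures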; settings: S. cerevisiae cln2 rad14 strain, active compounds read high
# Method in brief: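 Yeast carrying cln2 and rad14 alterations (cell cycle control and DNA damage repair) were exposed to compounds. Growth inhibition was measured against vehicle-treated controls.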
# [5] = NCI Yeast Anticancer Drug Screen. Data for the bub3 strain (AID 167); settings: S. cerevisiae bub3 mutant strain, active compounds read high
# Method in brief: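 Part of a panel of yeast mutants defective in DNA damage repair or cell cycle regulation. Each strain is grown with compound, and inhibition is calculated relative to solvent-treated cultures.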
# [6] = NCI Yeast Anticancer Drug Screen. Data for the mlh1 rad18 strain (AID 175); settings: S. cerevisiae mlh1 rad18 strain growth inhibition, active compounds read high
# Method in brief: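 Growth inhibition of the yeast strain was measured after compound exposure and expressed relative to vehicle-treated controls. The strain carries defined defects in DNA damage repair.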
# [7] = at 5.0 µM (retest, dose inferred, filed as 0.5)
# [8] = at 50.0 µM (retest, dose inferred, filed as 5.0)
Structure (SMILES),"growth inhibition [1, 7]","growth inhibition [1, 8]",growth inhibition ([1]; at 50.0 µM),"growth inhibition [2, 7]","growth inhibition [2, 8]",growth inhibition ([2]; at 50.0 µM),"growth inhibition [3, 7]","growth inhibition [3, 8]",growth inhibition ([3]; at 50.0 µM),"growth inhibition [4, 7]","growth inhibition [4, 8]",growth inhibition ([4]; at 50.0 µM),"growth inhibition [5, 7]","growth inhibition [5, 8]",growth inhibition ([5]; at 50.0 µM),"growth inhibition [6, 7]","growth inhibition [6, 8]",growth inhibition ([6]; at 50.0 µM)
O=C(Nc1ccccc1)OCCN=c1c2ccccc2ccc2ccccc12,6%,84% (active),84% (active),-1%,71% (active),90.5% (active),7%,48%,88.2% (active),-15%,68%,82.7% (active),5%,78% (active),90% (active),5%,92% (active),87.2% (active)
Oc1ccc(-c2ccccc2)cc1Cl,-1%,98% (active),99.2% (active),-12%,99% (active),99.7% (active),-3%,99% (active),99.7% (active),-11%,98% (active),97.5% (active),-23%,98% (active),99.4% (active),-5%,99% (active),99% (active)
COC(=O)c1ccccc1C=C(c1ccc([N+](=O)[O-])cc1)c1ccc([N+](=O)[O-])cc1,4%,94% (active),93.2% (active),-2%,99% (active),95.8% (active),4%,98% (active),96.5% (active),-11%,97% (active),95.1% (active),-2%,98% (active),94.6% (active),28%,97% (active),96% (active)
O=C1C=CC(=O)N1CCCCCCN1C(=O)C=CC1=O,19%,99% (active),99% (active),29%,100% (active),99.3% (active),32%,99% (active),98.8% (active),16%,99% (active),99.5% (active),20%,97% (active),99.5% (active),38%,99% (active),99.2% (active)
O=C(Oc1cc(Cl)c(Cl)cc1Cl)c1ccco1,0%,-1%,-1.8%,4%,5%,-5.4%,0%,-3%,23.9%,3%,-5%,-10.2%,30%,18%,84.8% (active),1%,-4%,-0.9%
CCC1=CCC2C(=O)c3cc4ccccc4cc3C(=O)C2C1 (stereo not given),11%,26%,89.3% (active),11%,64%,96.2% (active),9%,-4%,89.6% (active),2%,20%,37.5%,10%,61%,93% (active),7%,46%,94.8% (active)
Nc1cc(=O)[nH]c(=S)[nH]1.[Pd],0%,-4%,20%,4%,5%,18.6%,5%,6%,13.3%,0%,36%,71% (active),3%,13%,-4.45%,0%,-4%,35.6%
CCCCNC(=O)OCc1c(COC(=O)NCCCC)c(-c2ccc(Cl)c(Cl)c2)n2c1CCC2,33%,98% (active),26.6%,27%,99% (active),7.3%,48%,99% (active),31.2%,53%,98% (active),70%,56%,98% (active),4.4%,25%,98% (active),31.8%
CCCCCCCCCCCC(=O)Oc1c(Cl)c(Cl)c(C#N)c(Cl)c1Cl,5%,0%,70.7% (active),2%,3%,23.4%,5%,7%,60.9%,12%,-1%,48.6%,1%,-1%,8.7%,5%,13%,86.7% (active)
COc1ccc(C(=O)c2ccc([N+](=O)[O-])cc2)cc1,-1%,-19%,-4.55%,7%,-9%,-12.2%,3%,0%,-3.8%,-15%,-47%,53.4%,9%,-17%,17.5%,13%,0%,-21.6%
CC(N1CCOCC1)C(O)(c1ccccc1)c1ccccn1 (stereo not given),3%,10%,-19.4%,-1%,-15%,-35.9%,-4%,-15%,-32.6%,24%,-1%,60.2%,-2%,-15%,-42.4%,4%,19%,2.75%
O=S1(=O)c2ccccc2C(=NO)c2ccccc21,-5%,-9%,-7.95%,-3%,-26%,13.2%,-7%,-21%,-15.4%,3%,0%,66%,-1%,-17%,7.7%,-3%,-21%,-3.55%
CCN(CC)c1ccc(N=C2C=C(C(=O)Nc3cccc(Cl)c3)C(=O)c3ccccc32)c(C)c1,-1%,-12%,-17.9%,8%,32%,-7%,-30%,-23%,-9.25%,-4%,-7%,38.4%,0%,-12%,-4.35%,-34%,-43%,-27.2%
Nc1cccc2c1C(=O)c1cccc(Cl)c1C2=O,31%,83% (active),87.7% (active),3%,16%,11.8%,0%,14%,21.1%,1%,2%,-82%,5%,21%,58%,11%,30%,50.3%
COc1ccc(C(=O)Cc2ccc(Cl)cc2)cc1OC,-12%,-1%,6.3%,-7%,-13%,2.65%,-14%,-17%,10.5%,9%,-3%,-4.45%,-1%,-1%,3.55%,-17%,-22%,16.6%
COc1cc(Cc2n[nH]c(=S)n2-c2ccccc2)c(S(N)(=O)=O)cc1OC,4%,4%,10.1%,1%,4%,0.85%,9%,-16%,-2.75%,0%,4%,8.55%,-2%,3%,0.15%,0%,-62%,11.4%
O=C1C=CC(=Nc2cccc3c2-c2ccccc2C3)O1,98% (active),99% (active),99.6% (active),99% (active),99% (active),99.6% (active),99% (active),99% (active),99.7% (active),88% (active),99% (active),99.4% (active),99% (active),99% (active),99.7% (active),99% (active),99% (active),85.6% (active)
CSC(=S)/C(=C/Nc1ncccn1)c1ccccc1,5%,97% (active),94.8% (active),3%,99% (active),93.5% (active),-3%,94% (active),79% (active),1%,62%,95% (active),-3%,94% (active),91.8% (active),7%,97% (active),94.5% (active)
O=C1OC(CCl)CC12CC(CCl)OC2=O (stereo not given),1%,2%,93.7% (active),-4%,3%,89.7% (active),-1%,1%,94% (active),-1%,1%,79.6% (active),0%,-3%,96% (active),-3%,0%,95.9% (active)
CC1CN(CCCN2c3ccccc3Sc3ccc(Cl)cc32)C(C)(C)C1 (stereo not given),1%,99% (active),99.7% (active),5%,100% (active),99.8% (active),17%,100% (active),99.8% (active),10%,99% (active),99.3% (active),21%,100% (active),99.3% (active),9%,99% (active),99.8% (active)
